Screening data (PubChem)
This is a sample that favours compounds with a hit; in the whole collection about 2.2% have one here.
Shn3 3UTR inh: inhibitors of Schnurri-3 3'UTR reporter in osteoblasts. Clone20 osteoblast Shn3 3'UTR firefly luciferase, 24 h. inhibition, % at 12.5 µM. hit rate 0.52% among 360,000. AID 588674;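 active = mean inhibition of at least 75% with every replicate also reaching 75%; inconclusive = mean inhibition at least 75% but some replicate below; inactive = mean inhibition below 75%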;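 also: 0% = median of neutral control wells and 100% = pilot-screen positive control compound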
LMP1 NFkB inh: inhibitors of Epstein-Barr LMP1-induced NF-kappaB reporter; hit rate 0.69% among 350,000; inhibition, % at 12.5 µM; AID 504558; LMP1-induced NF-kappaB luciferase reporter cells, luminescence; in the data active = inhibition above about 41%; inconclusive = no clear call, values can overlap the other calls;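 also: 0% = neutral control wells and 100% = reference inhibitor control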
PAX8 reporter: PAX8 transcriptional activity inhibition; RMG-I TPO-luciferase reporter, SteadyGlo, 24 h; inhibition, % at 12.6 µM; hit rate 1.2% among 360,000;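 active = mean replicate inhibition at least 60% with every replicate also reaching 60%; inconclusive = only one of the two criteria is met; inactive = mean below 60% and not all replicates reaching 60%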;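 also: luciferase light reporting Pax8 driven TPO promoter activity; plate controls were median of neutral control wells for no effect and mitoxantrone controls for full effect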
EWS-Fli block: blocks EWS/Fli oncoprotein-driven transcription; A673 NR0B1-luciferase reporter, viability-normalised; hit rate 0.67% among 350,000; inhibition, % at 12.6 µM;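 active = mean inhibition of at least 50% after viability correction, with every replicate also passing that limit; inconclusive = mean reaches 50% but only one of two replicates passes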;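 also: firefly luciferase signal divided by Alamar Blue viability fluorescence both relative to DMSO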
LGR2 antag: blocks bursicon-induced cAMP signaling via Drosophila LGR2; HEK293 LGR2, CRE-luciferase, bursicon-stimulated, 4 h; inhibition, % at 9.99 µM; hit rate 0.35% among 380,000;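 active = drop in luminescence signal, shown as inhibition above about 50% in the replicate tests, limit read from the data, passing the limit was not always enough; inconclusive = probably only some replicates passing the limit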;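 also: agonist challenge used bursicon conditioned medium at about half maximal strength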
TRPM1 prom inh: MITF TRPM1 promoter inhibition in SK-MEL-5 cells | hit rate 0.83% among 330,000 | SK-MEL-5 TRPM1 promoter luciferase, 24 h | inhibition, % at 12.5 µM;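 active = mean inhibition across replicates of 60% or more, whatever share of single replicates reaches that level; inconclusive = some that reach 60%, reason not given; inactive = mean inhibition across replicates below 60%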
Starred values were filed as active, the others as inactive; ? = inconclusive; · = no result shown.

SMILES | Shn3 3UTR inh | LMP1 NFkB inh | PAX8 reporter | EWS-Fli block | LGR2 antag | TRPM1 prom inh
COC(=O)[C@@H]1[C@@H](CO)[C@@H]2Cn3c(ccc(-c4cccnc4)c3=O)[C@H]1N2S(=O)(=O)c1ccccc1F | · | · | -4.4 | -3.5 | -4.7 | ·
COc1ccc(/C=N\N=C(N)N)cc1 | 14.2 | 0.2 | -13.6 | 5.3 | 29.4 | -0.9
O=C1NC(=O)C(=Cc2ccc(-c3ccc(Cl)cc3)o2)C(=O)N1 | 82.7 | 1.1 | · | · | · | 67.7*
CC(C)c1oc(=O)cc2c1[C@@H](O)[C@H]1OC(=O)[C@@]3(C)C[C@@H](O)[C@@H](O)[C@@]2(C)C13 (some centres not stated) | -14.6 | 17.2 | 85.9* | 49.2 | 78.5* | 64.3*
CC(C)C[C@H](NC(=O)[C@@H]1CCCN1C(=O)[C@@H](N)Cc1ccc(O)cc1)C(=O)NCC(N)=O | -42.2 | 66.4* | -22.4 | -17.4 | 3.5 | 3.8
COC(=O)c1ccc(NC(=O)CSc2nc3ccc(N4C(=O)C5C6C=CC(C6)C5C4=O)cc3s2)cc1 (configuration not stated) | 20.5 | 14.3 | 8.4 | -22.3 | 104.0* | 62.3*
C/C=C/c1ccc([C@H]2[C@@H](CO)N3CCCCN(C(=O)Cc4ccncc4)C[C@@H]23)cc1 | · | · | 6.0 | 2.5 | 4.1 | ·
CCC(COC(=O)NC)NC(=O)Oc1cccc(C)c1 (configuration not stated) | 0.3 | 0.0 | · | · | -2.6 | 3.9
CCN1[C@@H]2c3ccc(-c4cccc(C(=O)N(C)C)c4)c(=O)n3C[C@H]1[C@H](CO)[C@H]2C(=O)OC | · | · | -13.3 | -2.2 | 0.2 | ·
Cc1ccccc1-[n+]1c(-c2ccccc2)cc(-c2ccccc2)cc1-c1ccccc1 | 29.6 | ? | 94.9* | 42.5 | 31.1 | 89.6*
CC(=O)OC(C)(C)/C=C/C(=O)[C@](C)(O)C1[C@H](O)C[C@@]2(C)C3CC=C4C(C[C@H](O)C(=O)C4(C)C)[C@]3(C)C(=O)C[C@]12C (some centres not stated) | 62.4 | 42.7* | · | · | · | 90.8*
CNC(=O)Oc1cccc2ccccc12 | · | -5.8 | 17.3 | 20.5 | -14.2 | 1.0
CCn1nc(-c2ccccc2)nc2c(=O)n(C)c(=O)nc1-2 | 8.2 | -3.9 | · | · | · | 99.3*
O=C1NC(=O)C(=Cc2ccc(-c3ccc(S(=O)(=O)N4CCOCC4)cc3)o2)C(=O)N1 | -130.0 | -15.1 | -28.1 | -5.0 | · | 4.6
[O-]c1ccccc1-[n+]1c(-c2ccccc2)cc(-c2ccccc2)cc1-c1ccccc1 | -4.0 | 6.1 | 90.4* | 38.5 | 8.9 | 47.5
COC(=O)[C@@H]1[C@@H](CO)[C@@H]2Cn3c(ccc(-c4ccccc4F)c3=O)[C@H]1N2C(=O)C1CCC1 | · | · | · | 1.7 | -9.1 | ·
COc1ccc(-c2cc(-c3ccccc3)[n+](C)c(-c3ccccc3)c2)cc1 | 15.4 | 9.5 | 87.1* | 38.6 | 44.1 | 65.9*
COC(=O)[C@H]1[C@H](CO)[C@H]2Cn3c(ccc(-c4cccc(OC)c4)c3=O)[C@@H]1N2C(=O)c1cnccn1 | · | · | -9.2 | -2.3 | -2.1 | ·
O=C1C(=O)c2ccccc2-c2ccccc21 | 117.2* | 86.1* | ? | 82.1* | 103.9* | 109.8*
COc1ccc2c(c1OC)CN1CCc3cc4c(cc3C1C2)OCO4 (configuration not stated) | 28.4 | 9.3 | 32.9 | 10.1 | 25.9 | -12.6
N#Cc1ccc2nc(-c3ccc(CN4CCC(n5c(=O)[nH]c6ccccc65)CC4)cc3)c(-c3ccccc3)nc2c1 | · | · | 90.8* | 6.5 | 14.7 | ·
Brc1ccc(-[n+]2c(-c3ccccc3)cc(-c3ccccc3)cc2-c2ccccc2)cc1 | 89.7* | 16.8 | 98.5* | 49.2 | -1.3 | 70.2*
COc1ccc(-[n+]2c(-c3ccccc3)cc(-c3ccc(C)cc3)cc2-c2ccccc2)cc1 | 36.7 | -0.9 | 106.0* | 41.2 | 28.4 | 74.5*
CNC(=O)Oc1cccc(-c2cn3cc(Cl)ccc3n2)c1 | 13.2 | 8.5 | 13.6 | · | 81.9* | 20.6
Oc1ccccc1-[n+]1c(-c2ccccc2)cc(-c2ccccc2)cc1-c1ccccc1 | -13.4 | 3.8 | 77.8* | 20.9 | 2.4 | 12.4
SMILES | Shn3 3UTR inh | LMP1 NFkB inh | PAX8 reporter | EWS-Fli block | LGR2 antag | TRPM1 prom inh
COC(=O)[C@@H]1[C@@H](CO)[C@@H]2Cn3c(ccc(-c4cccc(OC)c4)c3=O)[C@H]1N2CC1CC1 | · | · | · | 6.9 | -5.5 | ·
COC(=O)[C@H]1[C@H](CO)[C@H]2Cn3c(ccc(-c4ccccc4)c3=O)[C@@H]1N2CCc1ccccc1 | · | · | · | 1.7 | 7.5 | ·
Cc1cccc2nc(-c3ccccc3)c(-c3ccc(CN4CCC(n5c(=O)[nH]c6ccccc65)CC4)cc3)nc12 | · | · | 32.6 | 2.9 | 4.3 | ·
CNC(=O)Oc1ccc(-c2cn3cc(C)ccc3n2)cc1 | 48.7 | 64.2* | 40.4 | 70.3* | · | 20.0
C[n+]1c(-c2ccccc2)cc(CCCCc2cc(-c3ccccc3)[n+](C)c(-c3ccccc3)c2)cc1-c1ccccc1 | 2.7 | 10.8 | 96.1* | 16.6 | 18.5 | 39.9
CC(C)(O)/C=C/C(=O)C(C)(O)C1C(O)CC2(C)C3CC=C4C(C=C(O)C(=O)C4(C)C)C3(C)C(=O)CC12C (configuration not stated) | 89.5* | 45.0* | 91.4* | 30.0 | 87.9* | ·
CCOC(=O)C(O)(c1ccc(N(C)C(=O)COc2ccccc2)cc1)C(F)(F)F (configuration not stated) | -5.7 | 8.8 | 5.8 | · | · | -2.7
NC(N)=N/N=C/c1ccc(N(c2ccccc2)c2ccccc2)cc1 | 94.9* | 3.9 | 81.3* | 58.4* | 52.0* | 101.5*
COC(=O)[C@@H]1[C@@H](CO)[C@@H]2Cn3c(ccc(-c4ccc(F)cc4)c3=O)[C@H]1N2Cc1ccccc1 | · | · | -14.8 | -5.5 | -6.8 | ·
C[C@H]1[C@@H](OS(=O)(=O)O)C[C@@H]2C[C@H]([C@@H](O)c3cc(=O)[nH]c(=O)[nH]3)NC3=NC[C@H]1N32 | 97.9* | 71.8* | · | · | · | 74.0*
O=C(O)[C@@H]1[C@@H](CO)[C@@H]2Cn3c(ccc(-c4cncnc4)c3=O)[C@H]1N2C(=O)NC1CCCC1 | · | · | -9.7 | 13.5 | 4.3 | ·
CCCOC(=O)c1ccc(-[n+]2c(-c3ccccc3)cc(-c3ccccc3)cc2-c2ccccc2)cc1 | 52.5 | 32.0 | 87.7* | 73.8* | -4.7 | 64.4*
O=C1CNC[C@H]2[C@@H](c3ccc(Br)cc3)[C@@H](CO)N12 | · | · | -6.7 | -10.6 | 7.5 | ·
Nc1ccccc1-[n+]1c(-c2ccccc2)cc(-c2ccccc2)cc1-c1ccccc1 | 0.5 | 1.0 | ? | 10.4 | -7.6 | 15.5
COc1ccc(NC2Oc3cc4c(cc3C(c3cc(OC)c(OC)c(OC)c3)C2C)OCO4)cc1 (configuration not stated) | -11.9 | -5.4 | 37.6 | 54.1* | -11.6 | 17.8
O=C(O)c1ccc(-[n+]2c(-c3ccccc3)cc(-c3ccccc3)cc2-c2ccccc2)cc1 | 0.0 | -4.0 | 15.9 | 1.2 | -5.1 | -8.8
